Data from PubChem BioAssay AID894 (National Center for Advancing Translational Sciences (NCATS), 2007).
Screen size: about 150,000 compounds; about 6,500 (4.3%) were called active. Inconclusive results (about 12%) are left out. Calls come from the whole dose curve; as a rule, active = well fitted inhibition curve with a large enough effect (not every such curve was filed as active); inconclusive = small, poorly fitted or top-dose-only effect, or another doubt; inactive = no such curve, though single readings can be large or run the other way. What follows is part of a selection rich in actives, with near analogues and random picks from the rest.

Target: 15-hydroxyprostaglandin dehydrogenase [NAD(+)] (Homo sapiens) (UniProt P15428)
Experiment: qHTS Assay for Inhibitors of HPGD (15-Hydroxyprostaglandin Dehydrogenase)
Conditions: purified HPGD, NADH fluorescence kinetic, PGE2 substrate; activity change, negative = inhibition: active compounds read low
Procedure, shortened: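 20 nM HPGD preincubated 15 min at room temperature with compound in 50 mM Tris-HCl pH 8, 0.01% Tween 20. Started with 1 mM NAD+ and 30 uM prostaglandin E2; NADH fluorescence (360/450 nm) read 5 times over 30-s intervals, last minus first.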
% is set by controls: 0 for no effect and ±100 for the full control effect; potency is the fitted concentration of half-maximal effect.

Sequence of 15-hydroxyprostaglandin dehydrogenase [NAD(+)] (Homo sapiens) (P15428 whole entry, looked up): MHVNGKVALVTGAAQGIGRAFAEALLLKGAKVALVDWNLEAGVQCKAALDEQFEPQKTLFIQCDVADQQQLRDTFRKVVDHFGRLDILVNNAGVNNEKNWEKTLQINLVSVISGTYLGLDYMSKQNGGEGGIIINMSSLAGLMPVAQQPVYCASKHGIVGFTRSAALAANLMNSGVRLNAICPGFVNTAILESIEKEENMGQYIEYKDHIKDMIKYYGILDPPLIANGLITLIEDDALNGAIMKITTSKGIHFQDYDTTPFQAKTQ

Activity change, negative = inhibition, inactive:
COC(=O)c1ccc(/C=N\n2c(C)nnc2C)cc1 -12.4%
CC(C)(C)C(=O)N1CCC[C@@]1(CO)C(=O)O -2.24%
O=C(CCc1ccccc1)Nc1nn[nH]n1 -9.52%
O=C(COC(=O)Cc1ccc(Br)cc1)Nc1c(F)c(F)c(F)c(F)c1F -9.95%
CCCNC(=O)c1ccccc1NC(=O)CSCc1ccc(OC)cc1 -5.31%
CCCCN(CC)C(=O)c1ccccc1Oc1ccccc1 -9.66%
CCOC(=O)c1c(C)[nH]c(C(=O)COc2ccc3c(c2)OCO3)c1C -6.28%
CCCc1cc(=O)[nH]c(SCC(=O)OCc2ccccc2)n1 -12.3%
CCS(=O)(=O)N1Cc2ccccc2CC1C(=O)Nc1nc2ccc(F)cc2s1 (configuration not stated) -14%
COC(=O)c1ccc(NC(=O)Nc2ccc(C)cc2)cc1 -17.3%
COC(=O)c1ccc(C(=O)OC)c(NC(=S)N2CCN(c3ccc(F)cc3)CC2)c1 -14.5%
Cc1cc(Cl)ccc1NC(=S)NCCCN1CCCC1=O -1.25%
COc1ccc(S(=O)(=O)NC(C)C(=O)Nc2cccc([N+](=O)[O-])c2)cc1 (configuration not stated) -10.4%
CC(C)OCCCNC(=O)c1cc(Sc2ccc(F)cc2)nc2ccccc12 -12.9%
CC(Sc1nc2cc(Cl)ccc2s1)C(=O)Nc1ccc2c(c1)OCO2 (configuration not stated) -22.7%
O=C1C=C(c2ccccc2)CCC1 -3.18%
CCOc1ccc(NC(=O)COc2ccc(C(=O)NC3CCCc4ccccc43)cc2OC)cc1 (configuration not stated) -12.8%
O=c1cc(O)nc(SCc2ccccc2Cl)[nH]1 -21.6%
CCOC(=O)C1=C(C)NC(=O)N(C(C)=O)C1c1ccc(Cl)cc1 (configuration not stated) 0.0111%
O=C(CCN1C(=O)c2ccccc2C1=O)C1=NN[C@@H]2C(=O)N(c3ccc(F)cc3)C(=O)[C@H]12 -16.3%
CCOC(=O)CNC(=O)CSc1nc2cccnc2n1CC -17.6%
Cn1cnc(C(F)(F)F)c1-c1ccc([N+](=O)[O-])cc1 -0.963%
Cc1ccc(/C=C/C(=O)Nc2cc(S(=O)(=O)N3CCCCCC3)ccc2OCC(F)(F)F)o1 -24.4%
O=C(Cc1ccc(-n2c(=O)c3sccc3n(Cc3ccc(F)cc3)c2=O)cc1)NCc1ccco1 -7.92%
Cc1cccc(C)c1NC(=O)CSc1ccc([N+](=O)[O-])cn1 -5.79%
O=C(c1cccs1)N1CCN(C(=O)N2CCOCC2)CC1 2.42%
C[C@H]1Cc2c(COc3ccccc3)nc3c(c2CO1)CN(C(=O)NCc1ccco1)CC3 -1.13%
Cc1nnc(OCC(=O)NCCC2=CCCCC2)c2ccccc12 -17.6%
CCOP(=O)(OCC)C(Nc1cccc(C)c1)c1ccc(F)cc1 (configuration not stated) -7.61%
Cc1ccc(N/N=C2\COC(C)(C)CC2=O)cc1 -19.3%
Nc1nnc(SCC(=O)OCc2ccc(Cl)c(Cl)c2)s1 -17.6%
COc1ccc(CCNC(=O)CSc2nnc(-c3cccc(F)c3)o2)cc1OC -14.4%
O=C(N/N=C\c1ccc(Br)cc1)c1ccc(Cn2cccn2)o1 -5.99%
CN(Cc1ccccc1)c1nc2c(c(=O)[nH]c(=O)n2C)n1CCSc1nc2ccccc2[nH]1 -9.14%
CCN(CC)C(=O)c1sc(NC(=O)c2ccco2)c(C#N)c1C -18.8%
COc1ccc(C(=O)O/N=C(\N)Cc2ccc(Cl)cc2Cl)cc1OC -15.7%
CC(=O)c1c(N2CCOCC2)nc(=S)n(-c2cc(C)ccc2C)c1C -12.5%
C=CCn1c(SCC(=O)Nc2nc3ccccc3s2)nnc1-c1ccccc1O -10.2%
O=C(c1cc(-c2ccccc2O)on1)N1CCCC1 -29.8%
CCOc1ccc2nc(SC(CC)C(=O)Nc3cc(C)on3)sc2c1 (configuration not stated) 0.253%
O=C(NC(CC(=O)N1CCN(c2ccccc2)CC1)c1ccccc1)c1ccccc1Cl (configuration not stated) -5.04%
Cc1ccc(-c2c(C)n([O-])c3c([n+]2=O)CCC3)cc1 -24.7%
CC(=O)Nc1ccc(S(=O)(=O)NC(C)C(=O)OCC(=O)NC2CCCC2)cc1 (configuration not stated) -4.32%
Cc1ccc(Cn2ccc(NC(=O)c3cc(C(C)C)on3)n2)cc1 -19.4%
Cc1cc(C(F)(F)F)n2ncc(-c3ccccc3)c2n1 -0.556%

Potency, active:
Cc1ccccc1-c1ccc(Nc2ccc(C(=O)N3CCOCC3)cc2)nn1 22.4 µM
CCOc1ccc(/C=N/OCC(=O)NCc2cccs2)cc1 15.8 µM
Cc1cccn2c(=O)c(/C=C(\C#N)S(=O)(=O)c3ccc(Cl)cc3)c(N3CCC(C(N)=O)CC3)nc12 15.8 µM
COc1ccc(Br)cc1C(=O)NC(=S)Nc1cc(-c2nc3ccccc3[nH]2)ccc1C 28.2 µM
O=C(O)c1cccc(S(=O)(=O)Nc2ccc(O)cc2Sc2nc3ccccc3s2)c1 10 µM
CCc1nc2oc3ccccc3c(=O)c2c(=O)n1Cc1ccc(OC)cc1 25.1 µM
Cc1nc([N+](=O)[O-])nn1C12CC3CC(CC(Br)(C3)C1)C2 14.1 µM
CCN(CC)c1ccc(/C=N/Nc2nc(C)cc(C)n2)c(O)c1 20 µM
COc1ccc2c(Cl)c(C(=O)NCc3ccco3)sc2c1 14.1 µM
Cn1c(-c2ccc(F)cc2)cnc1SCC(=O)NCc1ccco1 31.6 µM
CC(C)Oc1ccc(CCc2n[nH]c(=S)n2Cc2ccccc2)cc1 10 µM
CC(Oc1ccc(Cl)cc1Cl)C(=O)/C=C/N(C)C (configuration not stated) 22.4 µM
